A selection: hits, their analogues and other compounds. The true share with any hit is near 0.88%.
BLM helicase inh: qHTS Assay for Inhibitors of Bloom's syndrome helicase (BLM) | 350,000 tested, 0.2% active | RecQ-like DNA helicase BLM (Homo sapiens), P54132 | recombinant BLM DNA unwinding, fluorescence dequenching | Potency, µM (series often up to 56.1 µM), for inactives: at the top dose activity change, negative = inhibition, hits mostly inhibitors | AID 2528, 2010;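 also: plate controls were vehicle for no effect and no enzyme for full effect; nearly all actives have a fitted effect of over 35% in size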
APE1 inh: qHTS Assay for Inhibitors of the Human Apurinic/apyrimidinic Endonuclease 1 (APE1). 350,000 tested, 0.35% active. DNA repair nuclease/redox regulator APEX1 (Homo sapiens), P27695. Potency, µM (titrated, usually from 65.8 µM), inactives show top-dose activity change, negative = inhibition, hits mostly inhibitors. recombinant APE1, TAMRA/BHQ-2 abasic DNA cleavage fluorescence. AID 2517, 2012;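 also: plate controls were vehicle for no effect and reference inhibitor for full effect; nearly all actives have a fitted effect of over 55% in size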
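APE1 at 0.75 nM final was preincubated with compound 15 min at room temperature, then 50 nM double-stranded THF abasic-site substrate (5'-TAMRA/3'-BHQ-2) was added. Fluorescence (ex 525/em 598 nm) was read kinetically; third-minus-first read gave activity.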
WRN helicase inh: qHTS for Inhibitors of WRN Helicase; Bifunctional 3'-5' exonuclease/ATP-dependent helicase WRN (Homo sapiens), Q14191; WRN helicase unwinding, fluorescent forked duplex, kinetic; Potency, µM (series often up to 114 µM), without a hit: at the highest dose activity change, negative = inhibition, usual class: inhibitors; 360,000 tested, 0.46% active; also: % is scaled to controls: 0 for no effect and ±100 for the full control effect; nearly all actives have a fitted effect of over 55% in size
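Enzyme (20 nM final) and test compound sit together 15 min at room temperature before substrate addition. Substrate is a single-forked duplex oligonucleotide (100 nM) labelled with fluorophore and quencher, with 2 mM ATP; helicase unwinding raises red fluorescence, read kinetically.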
ERG Ets-DNA blk: qHTS for Small Molecule Inhibitors of the ERG Ets/DNA interaction | Transcriptional regulator ERG (Homo sapiens), P11308 | fluorescence polarization, His-ERG Ets domain / labelled DNA | Potency, µM (top dose mostly 76.9 µM), for inactives: at the highest dose FP activity, negative = inhibition, most hits filed as inhibitors | 370,000 tested, 0.028% active | AID 624246, 2012; active = well fitted inhibition curve with a large enough effect in the polarisation, with a control signal flat; inconclusive = small, poorly fitted or top-dose-only effect, or effect the other way, or a change in a side signal; inactive = no such curve, though single readings can be large or run the other way; the % refers to the polarisation;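 also: polarization taken with two DNA probes labelled with fluorescein and Texas red; % of control where 0% means no effect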
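His-tagged ERG Ets domain (1 uM in the protein solution; 300mM KCl, 50mM Tris-HCl, 1mM EDTA, 1mM DTT, pH 7.5) received compound, then a probe mix of 5 nM fluorescein-DNA and 100nM Texas-615-DNA. Fluorescence polarization was read for both dyes.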
RECQ1 inh: qHTS Assay for Inhibitors of RecQ-Like Dna Helicase 1 (RECQ1); ATP-dependent DNA helicase Q1 (Homo sapiens), P46063; RECQ1 DNA unwinding, red fluorescence kinetic read; Potency, µM (top dose mostly 57.3 µM), inactives show at the highest dose activity, negative = inhibition, most hits filed as inhibitors; 240,000 tested, 0.54% active; AID 2549, 2010;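 also: plate controls were vehicle for no effect and no enzyme for full effect; nearly all actives have a fitted effect of over 30% in size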
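50 nM RECQ1T1 preincubated 15 min with compound in Tris pH 8.0 buffer with MgCl2, DTT, Tween-20 and 2.5 ug/ml poly(dI-dC); started with 200 nM TAMRA/BHQ-2 forked duplex and 2 mM ATP. Unwinding read as fluorescence (525/598 nm), two reads 2 h apart.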
GCN5L2 inh: qHTS Assay for Inhibitors of GCN5L2. 390,000 tested, 0.21% active. Potency, µM (top dose mostly 58.9 µM), for inactives: top-dose activity change, negative = inhibition, actives largely listed as inhibitors. AID 504327, 2011. Histone acetyltransferase KAT2A (Homo sapiens), Q92830. GCN5L2 HAT assay, ThioGlo1 CoA-SH fluorescence; also: % is scaled to controls: 0 for no effect and ±100 for the full control effect
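Preincubate 20nM GCN5L2 with compound 15 min, RT → add 50uM ThioGlo1 + 75uM H3(1-25) + 70uM acetyl-CoA → read fluorescence 0 and 20 min. Primary qHTS; fluorescent artifacts likely.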
The depositor's hits bear a star; i = inactive; ? = inconclusive; nt = not tested or not shown; [ ] = remark or other dose. Unless noted, calls follow the shape of the dose curve; as a rule, active = well fitted curve in the direction sought with a large enough effect; inconclusive = small, poorly fitted or top-dose-only effect, or another doubt; inactive = no such curve, though single readings can be large; an effect the other way counts as inactive or inconclusive. Potency is read from the fitted curve at half-maximal effect.

SMILES	BLM helicase inh	APE1 inh	WRN helicase inh	ERG Ets-DNA blk	RECQ1 inh	GCN5L2 inh
CC(=O)c1cccc(NC(=O)COC(=O)Cc2ccc(Cl)cc2)c1	nt	-12%	-2%	5%	nt	-12%
CCCC(=O)OCCNc1cc(SCc2ccco2)c2nonc2c1[N+](=O)[O-]	13µM*	6%	35µM*	7%	3%	-3%
Cc1c(Cl)cccc1N1CC(C)(C)C1=O	0%	-4%	-3%	5%	18µM*	4%
N#C/C(=C/c1ccc(O)c(O)c1)C(=O)OC/C=C/c1ccccc1	nt	?	nt	nt	?	14µM*
CC(=O)Nc1cc(-c2ccccc2N(C)C)cn2c(-c3cccc(C(F)(F)F)c3)cnc12	nt	nt	-11%	nt	nt	nt
O=c1[nH]n2c(=O)c3c([nH]c2c1N=Nc1cccc(Cl)c1)CCC3	16µM*	1%	?	5%	5%	?
COc1ccc(C2=CC3=C(Br)C(=O)C(C)(OC(=O)c4cccs4)C(=O)C3=CO2)cc1 (centres undefined)	-3%	15%	?	24%	-6%	nt
COc1ccc(-n2nnnc2SCC(N)=O)cc1	-1%	-6%	0%	-13%	-3%	-5%
COC(C(=O)C(O)C(C)O)C1Cc2cc3cc(OC4CC(OC5CC(O)C(O)C(C)O5)C(O)C(C)O4)c(C)c(O)c3c(O)c2C(=O)C1OC1CC(OC2CC(OC3CC(C)(O)C(O)C(C)O3)C(O)C(C)O2)C(O)C(C)O1 (centres undefined)	-2%	nt	nt	nt	nt	0%
CCOC(=O)C1=C(O)/C(=C\c2ccc(CNS(=O)(=O)c3ccc(Br)cc3)o2)N=C1C	-7%	-9%	45µM*	-2%	-9%	22%
CC(=O)c1ccc(OCC(=O)Nc2nnc(C3CC3)s2)cc1	nt	nt	-9%	nt	nt	nt
COc1ccccc1NC(=O)CSc1sc2c(O)cc(=O)[nH]c2c1C#N	-20%	58%[12.4 µM]	50µM*	-2%	nt	-16%
COc1ccc(CNC(=O)Nc2ccc(C)cc2)cc1	0%	?	-2%	-1%	-12%	-5%
O=C(C1CCCN(Cc2ccccc2C(F)(F)F)C1)N1CCCCC1 (centres undefined)	-2%	9%	-9%	4%	i	1µM*
O=C1N(Cc2ccccc2)CC2(Br)COCOC12O (centres undefined)	nt	nt	18µM*	-6%	nt	nt
Cc1ccc(C)c(S(=O)(=O)Nc2ccc(O)c3ccccc23)c1	-6%	12%	-4%	8%	nt	-7%
CCc1cccc(NC(=O)C(Cc2ccccc2)NS(=O)(=O)c2ccc3c(c2)oc(=O)n3C)c1 (centres undefined)	0%	nt	nt	-13%	nt	-2%
CCOC(=O)C1=C(Cc2ccc(F)cc2)C(=O)c2ccccc2C1=O	-16%	16%	50µM*	0%	-10%	-13%
O=C1NC(=S)S/C1=C/c1ccc(N2CCOCC2)o1	i	3%	25µM*	109%	1%	-20%
CC1(C)CN(c2ccc(Br)cc2Br)C1=O	1%	1%	-1%	-1%	i	-8%
COC(=O)c1ccccc1-c1ccc(/C=C2\C(=O)N(c3ccccc3)N=C2c2ccccc2)o1	-2%	-1%	-2%	3%	-5%	-1%
CC[C@]1(c2ncc[nH]2)Cc2ccccc2O1	-1%	-6%	nt	nt	7%	-9%
CN(CC(=O)Nc1ccc(Cl)c(C(F)(F)F)c1)C(=O)Cn1cc([N+](=O)[O-])ccc1=O	nt	-16%	-4%[11.6 µM]	25µM*	nt	-17%
O=C(CSc1nc2c(c(=O)[nH]1)CCCC2)Nc1ccc(Br)cc1	-1%	nt	nt	-4%	nt	-1%
CC1=NN2C(=N)/C(=C\c3cc(C)n(-c4ccccc4)c3C)C(=O)N=C2S1	3%	3%	-2%	2%	0%	-4%
SMILES	BLM helicase inh	APE1 inh	WRN helicase inh	ERG Ets-DNA blk	RECQ1 inh	GCN5L2 inh
COc1ccc(-c2cc(C(=O)NN)n(-c3ccccc3)n2)cc1	-3%	-2%	-16%[57.1 µM]	-8%	-8%	-20%
Oc1ccc(/C=N/NC(=S)Nc2cccnc2)cc1O	-5%	?	-29%	10%	8.9µM*	-6%
COc1cc(C(C)=O)ccc1OCC(=O)Nc1ccc(C)c(S(=O)(=O)N2CCCCCC2)c1	nt	24%	-2%	9%	nt	-6%
Cc1ccc(S(=O)(=O)N2CC=C(c3ccc(F)cc3)CC2)cc1	1%	3%	4%	4%	-2%	-7%
C/C1=C2/[N-]C(C(CC(N)=O)[C@@]2(C)CCC(=O)NCC(C)OP(=O)([O-])O[C@H]2[C@@H](O)[C@@H](n3cnc4cc(C)c(C)cc43)O[C@@H]2CO)[C@]2(C)N=C(/C(C)=C3N=C(/C=C4N=C1C(CCC(N)=O)C\4(C)C)[C@@H](CCC(N)=O)[C@]\3(C)CC(N)=O)[C@@H](CCC(N)=O)[C@]2(C)CC(N)=O.CC(=O)O.[Co] (some centres undefined)	25µM*	nt	nt	nt	nt	-16%
COc1cccc(-c2nc(S(=O)(=O)c3ccc(Cl)cc3)c(NCc3ccccc3)o2)c1	-11%	nt	nt	3%	nt	-23%
C/C=C\C1=C(CO)C(=O)[C@@H]2OC2C1=O (some centres undefined)	-5%[12.4 µM]	1.6µM*	nt	nt	3.5µM*	nt
Cc1ccc2nc(-c3ccccc3N)[nH]c2c1	-9%	9%	-10%	-4%	i	-3%
O=C(c1ccccc1)c1cc(Cl)ccc1N1C(=O)C=CC1=O	-5%	-1%	14µM*	4%	-15%	?
O=C(Nc1n[nH]c(=S)s1)c1ccco1	1%	6%	-8%[11.6 µM]	-6%	nt	32µM*
O=C(Cn1ncc2c3ccccc3n(Cc3ccccc3)c2c1=O)NCCc1ccc(Cl)cc1	-2%	nt	nt	-4%	nt	2%
CC(=O)c1ccc(S(=O)(=O)Nc2cccc(-n3cnnn3)c2)cc1	-17%	-47%	56µM*	-2%	nt	?
COc1ccc(Nc2ccccc2C(=O)O)cc1	-4%	1%	-9%	-3%	-3%	-4%

Bioassay records from PubChem BioAssay.
